According to PubChem BioAssay (NCI):
Values joined by “and” are separate entries in the source; they are usually repeats but may differ in a detail not shown here. Equal entries are not always repeated. This is part of a sample that, as a whole, favours compounds with a hit. Of some 83,000 tested, about 20% had one in any assay.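 48-hour exposure, single concentration, 96-well plates; percent growth endpoint where 0 means no net growth. Active: below 10.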 Unmarked numbers belong to inactive results. Active and inactive are the calls of the source.

The molecules below were run on MDA-MB-468 breast (assay: NCI-60 one-dose screen, 48 h (100 = growth as untreated, 0 = no growth, -100 = all killed)). Conditions: 10 µM unless noted.
In the case of `CC(O)COc1ccc(-c2ccccc2)cc1` (stereo not given), the growth was 102%. `Cc1ccc(C(=O)Nc2ccc(CN3CCN(C)CC3)c(C(F)(F)F)c2)cc1C#Cc1cnc(N)cc1C#N` was tested, and the growth was -63.8% (active). In the case of `CNc1ccc(Nc2cccc(C)c2)c2c1C(=O)c1ccccc1C2=O`, the growth was -13.1% (active). `COc1cc(C2C3=C(COC3=O)Nc3cc4c(cc32)CCC4)cc2c1OCO2` (stereo not given) was tested, and the growth was -8.49% (active). `N#Cc1ccc(NC2c3ccccc3CC2O)cc1` (stereo not given) showed a growth of 107%. `CCOC(=O)c1c(C(=O)OCC)c2cc(-c3ccn4c(C(=O)c5ccccc5)c(C(=O)OCC)c(C(=O)OCC)c4c3)ccn2c1C(=O)c1ccccc1` showed a growth of 106%. Molecule `O=C(CCCCCCCn1cc(-c2cccnc2)nn1)Nc1ccccc1-c1ccccc1` has a growth of 48.2%. With `COC(=O)[C@H](Cc1ccc(O)cc1)NC(=O)[C@@H](OC)[C@@H]1Cc2cc3cc(OC4CC(OC5CC(O)C(O)C(C)O5)C(O)C(C)O4)c(C)c(O)c3c(O)c2C(=O)[C@H]1OC1CC(OC2CC(OC3CC(C)(O)C(O)C(C)O3)C(O)C(C)O2)C(O)C(C)O1` (stereo not given in full) the growth was -25.5% (active). For `O=C1C=CC(=O)N1c1cccc2c1CCCC2`, the growth was 95.1%. For `Cc1cc(=O)[nH]c(O)c1C#N`, the growth was 97.5% and 95.9% and 111%. `CC(=O)Oc1ccc(CCN2C(=O)CSC2=S)cc1` was tested, and the growth was -12.9% (active). In the case of `C=C(C)[C@@H]1CC[C@]2(C(=O)NCC(=O)OC)CC[C@]3(C)[C@H](CC[C@@H]4[C@@]5(C)Cc6c([nH]c7ccccc67)C(C)(C)[C@@H]5CC[C@]43C)[C@@H]12`, the growth was 55.1%. In the case of `COc1cc2c3c(n(CCCNC4CCCCC4)c(=O)c2cc1OC)-c1cc2c(cc1C3=O)OCO2`, the growth was 78.8%. Work on `CCc1ccccc1NC(=O)c1sc2nc3c(cc2c1N)C(=O)CCC3` yielded a growth of 43.3%. With `O=S(=O)(NCCCNc1cc(-c2cn(-c3ccccc3)nc2-c2ccccc2)ccn1)c1ccc(C(F)(F)F)cc1` the growth was 40.7%. In the case of `Cn1cc(-c2nonc2-c2cn(C)c3ccccc23)c2ccccc21`, the growth was 30.3%. `O=Cc1ccc(F)cc1` was tested, and the growth was 91%. Molecule `CC(C)=NNc1ncnc2c1ncn2C1OC(CO)C(O)C1O` (stereo not given) has a growth of 12.5%. With `CCN(CC)CCCC(C)N(Cc1ccccc1)CC(O)c1ccc(Cl)cc1` (stereo not given) the growth was 91.2% and 104%. With `Cc1cc(C(C#N)c2ccc(Cl)cc2)c(Cl)cc1NC(=O)c1cc(I)cc(I)c1O` (stereo not given) the growth was 58.9%. Molecule `CCC(C)(C)C(=O)O[C@H]1C[C@@H](C)C=C2C=C[C@H](C)[C@H](CC[C@@H]3C[C@@H](O)CC(=O)O3)[C@H]21` has a growth of 52.6%. `COc1ccc(C(=O)c2c(N)c(C#N)cn2-c2ccc(Cl)cc2Cl)cc1` was tested, and the growth was 89.5%. Work on `Cc1[nH]c(C(=O)Nc2ccccc2OC2CCNC2)c(Cl)c1Cl` (stereo not given) yielded a growth of 53.8%. `CCNCCNc1cc(C2CCCCC2)c(C#N)c2nc3ccccc3n12` was tested, and the growth was -45.3% (active). Work on `Oc1ccc(Cl)cc1Cc1cc(Cl)ccc1O` yielded a growth of 19.2%. Molecule `Nc1nccc(Nc2ccccc2)n1` has a growth of 116%. For `COc1c(B(O)O)cccc1-c1nc2ccc3[nH]ncc3c2c2c1C1CCC2C1` (stereo not given), the growth was 89.9%. In the case of `O=C(Nc1nn2c(-c3cc(C(F)(F)F)cc(C(F)(F)F)c3)nnc2s1)C1CCCC1`, the growth was -17.2% (active). `O=C(CN1CCCCC1)Nc1nc(-c2cc3ccccc3oc2=O)cs1` was tested, and the growth was 96.3%. `c1ccc(-c2nc(Nc3nccnn3)c3ccccc3n2)cc1` showed a growth of 83.5%. `CCNCCNc1cc(-c2ccc(C(=O)OC)cc2)c(C#N)c2nc3ccccc3n12` gave a growth of 31.4%. In the case of `CCNCCNc1cc(-c2ccc(Cl)cc2)c(C#N)c2nc3ccccc3n12`, the growth was -45.3% (active). With `CCCCCCCCCCCC(=O)OCCNC(=O)C[n+]1ccccc1` the growth was 101%. `N[C@@H](CC/[N+]([O-])=N/O)C(=O)O` gave a growth of 97.4%. Work on `Cc1c(O)nc(N)[nH]c1=O` yielded a growth of 105%. `O=C(c1ccccc1)C(Sc1ccccc1)c1ccccc1` (stereo not given) gave a growth of 88.7%. In the case of `Cn1cc(-c2noc(-c3cn(C)c4ncccc34)n2)c2cc(Cl)ccc21`, the growth was 91.3%. `NC(N)=Nc1ccc(Nc2cccc(Oc3ccc(Cl)c(C(F)(F)F)c3)c2)cn1` was tested, and the growth was 8.19% (active). In the case of `Brc1ccc(-c2[nH]ncc2-c2c[nH]c3ccccc23)cc1`, the growth was 99.5%. `COc1cccc(Oc2ccccc2NC(=O)CNC(=O)c2cccc3ccccc23)c1` gave a growth of 12.1% [5 µM].
